# Results published in the supplement of paper PMC6555819.
# Key:
# Test in all cases: PBM binding z-score (relative to random genomic background probes); higher = stronger binding; sequences stand for … in GC…GCGATTGACAGCGTAGAATGAAGG
# [1] = test system: PPARg:RXRa DBDmut IVT, anti-RXR (DBD mutation: RXRa K156A/R161A, NR concentration 270 nM, RXRa partner concentration 90 nM)
# Outline: (§1)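 For binding z-scores, the reference was random background probes on custom Agilent 4×180K protein-binding microarrays. These arrays were incubated 1 h with ligand-free nuclear receptor dimers in PBS pH 7.4, 2% milk, 0.02% Triton X-100, 1 mM DTT, 0.2 mg/mL BSA and 0.4 mg/ml salmon testes DNA. Fluorescence was scanned after antibody detection of each partner (one per run) and regression-normalized.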
# [2] = test system: PPARg:RXRa IVT, anti-PPARg (NR concentration 270 nM, RXRa partner concentration 90 nM)
# Outline: as §1
# [3] = test system: PPARg DBDmut:RXRa IVT, anti-PPARg (DBD mutation: PPARg1 K132A/R137A, NR concentration 270 nM, RXRa partner concentration 90 nM)
# Outline: as §1
# [4] = test system: PPARg DBDmut IVT, anti-PPARg (DBD mutation: PPARg1 K132A/R137A, NR concentration 270 nM)
# Outline: as §1
# [5] = test system: PPARg homodimer (NR concentration 180 nM)
# Outline: as §1
# [6] = test system: PXR:RXRa (NR concentration 270 nM, RXRa partner concentration 90 nM)
# Outline: as §1
# [7] = test system: PXR homodimer (NR concentration 270 nM)
# Outline: as §1
# [8] = test system: RARa:RXR (NR concentration 270 nM, RXRa partner concentration 90 nM)
# Outline: as §1
# [9] = test system: RARa homodimer (NR concentration 270 nM)
# Outline: as §1
# [10] = test system: RARb:RXRa (NR concentration 270 nM, RXRa partner concentration 90 nM)
# Outline: as §1
Sequence,PBM binding z-score [1],PBM binding z-score [2],PBM binding z-score [3],PBM binding z-score [4],PBM binding z-score [5],PBM binding z-score [6],PBM binding z-score [7],PBM binding z-score [8],PBM binding z-score [9],PBM binding z-score [10]
CCTCCAAGGTCAAGGTCAGTGAAAGAGACTCGAA,2.84,4.47,0.309,-0.405,3.87,4.83,1.54,5.14,2.11,5.8
TCTCGGAGGACACGAAAGGTCAGAGGTCGACATC,1.89,2.44,-0.583,-0.569,2.83,5.34,0.827,6.51,1.05,4.57
ACGAGCAGGCCAAGGGTCACTCAAGATTAGTCCG,0.294,2.7,-0.273,-0.61,1.76,3.15,-0.226,4.01,0.319,3.69
TCTCGGAGGACACGAAAGGTCAGACCTCGACATC,1.73,1.54,0.0109,-0.512,2.48,4.1,0.547,4.15,1.09,4.28
CCTCGCAGGACAACAGGAGGTCAGAGCTGCCAGA,-0.0217,0.0775,-0.749,-0.93,1.52,1.89,0.261,2.26,-0.0612,2.28
CCTTACGTGTCACTGACAGGTTATAGCATTTGGA,2.18,1.32,0.83,1.13,1.53,0.903,0.611,1.21,1.67,1.19
GCGACTGGGGCAAAGCAGGTCACCATAAGGTTGG,3.8,4.81,0.568,-0.842,1.51,3.05,-0.164,2.96,-0.0737,2.42
CGAACTAGGTCAAGGACAGTTAATCTCCGCACGC,8.24,8.35,2.25,0.939,1.62,1.5,0.185,1.87,0.669,3.76
TCTAGTGGGTCACGGAGGTCACACACGACGGGTA,7.01,7.92,1.74,0.78,4.58,5.92,5.35,6.43,2.44,4.78
GCTAGCAGGCCATTTGGGTCATTCAATGACGGGC,2.06,2.04,-1.48,-1.11,-0.184,0.822,0.976,0.854,-0.862,1.28
TCTGCTAGGACAGTTGGTCAGCTAACGAGCTGCC,0.464,0.0709,-0.543,-0.756,-1.29,-0.745,-1.05,-0.557,-1.03,0.346
TCATGTAGATCAGCAGGTTAAGAAAGCTGGCCAA,1.87,0.284,-0.501,-0.804,0.238,0.193,0.00655,0.125,-0.0627,0.286
CTCGAAAGGTCGTTTGAGGTGAGTATACGGATAA,0.353,1.91,1.09,0.474,1.54,5.25,0.584,4.16,-0.088,3.89
CCTACTGGGCCCTCAGGTCATTGATATCAACGTT,-0.0673,1.11,-0.224,-0.58,0.88,1.43,0.581,1.64,0.179,1.4
TGTCAAAGTTCAAAGGTAACGGAAGTATCCACAC,0.604,4.88,1.63,2.48,3.69,5.74,3.74,6.93,1.65,5.07
ATCTCTAGGTAACCACGTTCAGTGAATGCCGAAC,2.95,2.6,1.15,0.998,0.238,-0.177,0.023,-0.2,0.526,0.324
CGAACTAGGTCATCCTGGACAGTGAATACATTGA,8.23,8.04,1.58,0.831,1.83,1.3,-0.0548,2.02,0.627,3.58
CCTAGTTGGTCAAGGTCACTCACGCTATAGGTAC,2.34,3.16,0.496,1.05,3.66,3.73,2.8,3.58,2.53,4
TAACCAAGGTGAAGGTCGTTGATCCCTCTGTAGA,1.46,2.78,-0.196,-0.741,0.785,1.48,0.489,1.92,-0.478,2.12
CGTCCAAGGCCAAGGTCAGTGAAAGAGACTCGAA,0.486,0.991,-1.04,-1.54,1.05,1.53,0.261,2.04,0.342,3.58
ATATGTCGGTTACATCCGGGTCATTCAGGCTATG,2.55,3.18,2.61,1.84,1.05,2.85,2.72,2.88,0.00144,1.91
CCTACTGGGTCAAAAAGGTCATTGATGCCGATAA,5.6,6.85,0.701,-0.419,4.23,6.02,9.56,6.15,2.31,4.66
CAAACTAGGTCACGAAAGGTCAAAGTAGAATGAC,8.54,9.02,2.85,3.25,6.18,6.93,2.94,7.51,4.51,5.71
